Screening results as filed in PubChem.
The entries come from a sample that favours hits as a whole.
NS1 function inh – influenza NS1 inhibition; Potency, µM (top dose mostly 46.1 µM); 270,000 tested, 0.4% active; AID 2326; calls by dose curve; also: actives are rising curves; nearly all actives have a fitted effect of over 50% in size
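OD600 was taken as the measure of yeast growth restored by compound in an NS1-expressing S. cerevisiae strain. Cells had been washed out of glucose medium and diluted 1:100 into galactose -URA medium, pH 6.0.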
AmpC no deterg – AmpC beta-lactamase inhibition without detergent; P00811; AmpC nitrocefin hydrolysis, absorbance 480 nm, 0.0001% Triton; Potency, µM (doses to about 57.1 µM), usual class: inhibitors; 330,000 tested, 0.52% active; AID 485341; also: nearly all actives have a fitted effect of over 20% in size
Target sequence (P00811 whole entry, looked up): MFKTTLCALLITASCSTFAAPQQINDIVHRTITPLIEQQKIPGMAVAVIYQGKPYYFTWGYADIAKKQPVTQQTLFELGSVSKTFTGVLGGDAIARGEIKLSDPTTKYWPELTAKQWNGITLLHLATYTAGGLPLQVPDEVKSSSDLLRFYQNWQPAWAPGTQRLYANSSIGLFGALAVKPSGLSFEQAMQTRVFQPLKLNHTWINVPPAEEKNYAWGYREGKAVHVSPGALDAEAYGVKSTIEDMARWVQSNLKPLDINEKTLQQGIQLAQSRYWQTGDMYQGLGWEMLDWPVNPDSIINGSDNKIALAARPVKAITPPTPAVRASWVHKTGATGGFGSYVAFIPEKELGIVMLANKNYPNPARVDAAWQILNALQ
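AmpC (5.3 nM in the dispensed reagent) in 20 mM phosphate pH 7.0 with 0.01% (detergent screen) or 0.0001% Triton X-100 was preincubated with compounds for 15 min at room temperature. Nitrocefin was then added from an 800 uM solution, and hydrolysis was followed at 480 nm.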
Cycloheximide cs – affects cycloheximide protein synthesis inhibition readout, counter-screen. cell reporter, cycloheximide protein synthesis inhibition counterscreen. max response, %. 300,000 tested, 12% active. AID 2314; in the data active = max response mostly above about 13%, no sharp cut-off; inactive = mostly below about 14%; also: read at 38.3 µM for the half of the compounds with a filed dose
Shiga toxin inh – blocks Shiga toxin action in Vero cells; 290,000 tested, 9.2% active; Vero cells, Shiga toxin protein synthesis inhibition reporter; inhibition, % at 38.7 µM; in the data active = inhibition mostly above about 28%, no sharp cut-off; inactive = mostly below about 43%
AmpC inh detg – blocks E. coli AmpC beta-lactamase in detergent assay; P00811; AmpC hydrolysis of nitrocefin, absorbance 480 nm, 0.01% Triton; Potency, µM (doses to about 114 µM), hits mostly inhibitors; 370,000 tested, 0.041% active; also: nearly all actives have a fitted effect of over 25% in size
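AmpC (5.3 nM in the dispensed reagent) in 20 mM phosphate pH 7.0 with 0.01% (detergent screen) or 0.0001% Triton X-100 was preincubated with compounds for 15 min at room temperature. Nitrocefin was then added from an 800 uM solution, and hydrolysis was followed at 480 nm.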
Hits are given with their value; - = inactive; ? = inconclusive; . = no result shown; + = active, no number; [ ] = remark or other dose. Unless noted, calls follow the shape of the dose curve; as a rule, active = well fitted curve in the direction sought with a large enough effect; inconclusive = small, poorly fitted or top-dose-only effect, or another doubt; inactive = no such curve, though single readings can be large; an effect the other way counts as inactive or inconclusive.

SMILES | NS1 function inh | AmpC no deterg | Cycloheximide cs | Shiga toxin inh | AmpC inh detg
CCC/C=C1\CCCOC(C(=O)NCc2ccccc2)(C(F)(F)F)C1 (stereo not drawn) | . | . | - | - | .
O=C(COC(=O)c1ccncc1)c1ccc(Br)cc1 | - | - | - | - | -
C/C(=N\NC(=O)c1cccc(Br)c1)c1ccccn1 | - | - | 27 | 87 | -
CC(=O)c1ccc(NC(=O)Cc2cccs2)cc1 | - | - | 28 | . | -
CC1(C)S[C@@H]2[C@H](NC(=O)[C@H](N)c3ccccc3)C(=O)N2[C@H]1C(=O)OC1OC(=O)c2ccccc21 (stereo partly drawn) | . | 0.224µM | . | . | 63.1µM
COc1cccc(/C=N/NC(=O)C(=O)N2CCCCCC2)c1O | - | - | 21 | - | -
CC(C)(C)C(=O)OCc1nc(-c2ccc(F)cc2)cs1 | - | - | 41.6 | 92.3 | -
O=C(N/N=C/c1ccc2c(c1)OCO2)C(=O)Nc1ccccc1 | - | - | - | - | -
Cc1ccc2c(c1)C(C)CC(C)(C)N2C(=O)CN1CCN(C)CC1 (stereo not drawn) | - | - | - | - | -
Cc1cc(C(=O)Nc2ccccc2)c2ccccc2n1 | - | - | - | - | -
Cc1cc(C(=O)CSc2cccc[n+]2[O-])c(C)n1-c1ccccc1 | - | -[2.29 µM] | 46.7 | 85.3 | -
Cc1ccc(NC(=O)c2cc(S(=O)(=O)c3ccccc3)ccc2Cl)cc1 | - | ? | - | - | -
Cc1cc2sc3nc(=O)n(-c4ccccc4)c(=O)n3c2cc1C | - | - | 25 | 32 | -
O=C1C(N2CCOCC2)=C(n2nnc3ccccc32)C(=O)c2ccccc21 | - | - | 45 | - | ?
COc1cccc(OCCCCN2CC(C)OC(C)C2)c1 (stereo not drawn) | - | - | - | - | -
Cc1cc(NC(=O)c2ccc3c(c2)OCCO3)ccc1NC(=O)c1cc2ccccc2o1 | - | - | 16 | 71 | -
CCCCn1c(CNC(=O)C23CC4CC(CC(C4)C2)C3)nnc1SCC(=O)Nc1ccccc1 | . | . | . | . | -
O=c1c(-c2nc3ccccc3s2)cccn1Cc1ccc(Cl)cc1 | - | - | - | - | -
Cc1ccc(S(=O)(=O)NC(=O)Nc2nnc(C3CC3)s2)cc1 | - | 4.5µM | - | - | -
O=C(O)c1ccccc1C(=O)Nc1ccccn1 | - | - | - | - | -
Cc1ccc(C(=O)NCCC(=O)N2CCOCC2)cc1 | - | - | 50 | 85 | -
CCOc1ccccc1OCCn1nc2ccccc2n1 | - | - | - | - | -
CCc1ccc(NC(=O)N(C2CCCCC2)C(C)c2cccnc2)cc1 (stereo not drawn) | - | - | 33 | - | ?
CN1CCN(C(=S)SCc2nc(N)nc(Nc3ccc(F)cc3)n2)CC1 | - | - | 18.6 | - | -
COc1cc(Nc2nc3ccc(Cl)cc3nc2-n2nc(C)cc2C)cc(OC)c1 | . | . | . | . | -
SMILES | NS1 function inh | AmpC no deterg | Cycloheximide cs | Shiga toxin inh | AmpC inh detg
Clc1ccc(CN2CCN(/N=C/c3ccco3)CC2)cc1 | - | - | 19 | - | -
NS(=O)(=O)c1cccc(NC(=O)COC(=O)Cc2ccc(S(=O)(=O)N3CCCCC3)s2)c1 | . | 31.6µM | - | - | -
Cc1ccc(/C=C/C(=O)NC2=NCCS2)cc1 | - | - | 70 | 92 | ?
COc1ccc(-n2nc3ccc(NC(=O)COc4ccc(C)c(C)c4)cc3n2)cc1 | . | . | . | . | -
Cc1ccnc(NC(=O)Nc2cccc(F)c2)n1 | - | -[2.29 µM] | 28 | 79 | -
c1ccc2c(c1)CNc1ccccc1O2 | - | - | - | - | -
O=C(c1ccc2c(c1)N(Cc1ccc(F)cc1)C(=O)c1ccccc1S2(=O)=O)N1CCCC1 | . | . | . | . | -
Cc1cc(CN2CCCCC2C(=O)Nc2ccc(Oc3cccnc3)cc2)oc1C (stereo not drawn) | - | - | 21.5 | 42.5 | -
CCOC(=O)c1cccc(NC(=O)c2oc3c(c2C)-c2nn(CC)cc2CC3)c1 | . | . | . | . | -
COC(=O)[C@@H](NC(=O)c1ccc(OC2CCN(Cc3ccccn3)CC2)cc1)C(C)C | - | - | - | - | -
O=C(NOC(=O)c1c(F)cccc1Cl)c1ccc(Cl)c(Cl)c1 | - | - | 30 | 46 | -
O=C(NN=C1CCCCCCC1)C(=O)NC1CCCCC1 | - | - | - | - | -
COc1cccc(/C=N/N2CCN(C)CC2)c1 | - | - | 29.1 | - | ?
O=C(O)c1c(-c2ccccc2)oc2ccc(O)cc12 | - | - | - | - | -
O=C(NC(Cc1ccccc1)c1ccc2c(c1)OCCCO2)c1ccc(F)cc1 (stereo not drawn) | - | - | - | - | -
Cc1ccccc1NC(=O)c1nnn(-c2ccc3c(c2)OCCO3)c1N | - | - | 53.0 | 80.2 | -
N/C(=N\OC(=O)Cc1ccc(-c2ccccc2)cc1)c1ccncc1 | . | - | - | - | -
COc1cccc(N2C(=O)CSC23C(=O)N(Cc2ccccc2)c2ccccc23)c1 (stereo not drawn) | . | . | . | . | -
S=C(NCCC1=CCCCC1)NCc1ccco1 | - | -[2.29 µM] | 23 | 47 | -
Clc1nc(-c2ccccn2)nc2scc(-c3ccccc3)c12 | - | - | 92.6 | + | -
Cc1nn2c(=O)cc(COC(=O)c3ccc(NC(=O)CCc4ccccc4)cc3)nc2s1 | . | . | . | . | -
C#CCn1c(C2CC(=O)N(c3ccc(OC)cc3)C2)nc2ccccc21 (stereo not drawn) | . | . | . | . | -
O=C(COc1ccc(F)c(Cl)c1)Nc1ccc(N2CCOCC2)cc1 | . | - | . | . | .
CC(C)CCC1(C)NC(=O)N(CC(=O)Nc2ccc3c(c2)OCCO3)C1=O (stereo not drawn) | . | - | . | . | .
O=C(Nc1nc2cc3c(cc2s1)OCCO3)c1ccncc1 | - | - | 33 | 121 | -
SMILES | NS1 function inh | AmpC no deterg | Cycloheximide cs | Shiga toxin inh | AmpC inh detg
CC(C)NC(=O)C1CCC(Cn2c(=O)c3sccc3n(CC(=O)N3CCCC3)c2=O)CC1 (stereo not drawn) | . | . | . | . | -
Clc1ccc2nc(-c3ccccc3)cn2c1 | - | - | 34 | 44 | -
COC(=O)C1CN(C(=O)COc2ccc(Cl)cc2Cl)c2ccccc2O1 (stereo not drawn) | - | - | - | - | -
O=C(c1ccccc1)n1nc(-c2ccccc2)nc1NCc1ccco1 | - | - | - | - | ?
O=[N+]([O-])c1ccccc1/C=N/N1CCN(c2ccc(Cl)cc2)CC1 | - | - | - | - | ?
Cc1csc(NC(=O)c2cc(=O)[nH]c3ccccc23)n1 | - | - | - | - | -
O=C(COC(=O)c1cc([N+](=O)[O-])ccc1NCCO)Nc1cccnc1Cl | . | - | . | . | .
COc1ccc2cc3cc(C(=O)NCCN4CCc5ccccc5C4)oc3nc2c1 | - | - | - | 36 | -
CC(=O)Nc1ccc(S(=O)(=O)NCc2ccncc2)cc1 | - | - | - | - | -
